Only some compounds are listed: those with a hit (about 4% of all), similar ones and a draw of the others.
HIF-2a block: blocks HIF-2a reporter activity | 786-0 RCC cells HIF-2a reporter, luciferase luminescence, overnight | inhibition, % at 18.8 µM | hit rate 0.72% among 360,000;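 active means inhibition of the luminescence signal of 40% or more relative to plate controls, in a single-dose primary screen at 18.75 µM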
TROY signal inh: inhibitors of TROY-dependent NF-kB signaling; Q293 LMP1-TROYcd NF-kB luciferase reporter, 4 h; inhibition, % at 10 µM; hit rate 0.98% among 360,000;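 active means compounds whose plate-normalised and pattern-corrected inhibition of the luciferase reporter signal at the single screening dose is 50% or more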
TWEAK Fn14 block: inhibitors of TWEAK-Fn14 interaction signaling. TWEAK-stimulated Fn14 reporter cells, luciferase luminescence, 8 h. inhibition, % at 10 µM. hit rate 2% among 360,000. AID 1159606; in the data active means inhibition above about 50%
Peg3 prom inh-1: reduces Peg3 promoter-driven luciferase expression in HeLa | HeLa PEG-Prom luciferase reporter, luminescence, overnight | inhibition, % at 20 µM | hit rate 1.7% among 360,000;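 active means inhibition of at least 50% at 20 µM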
MITF TRPM1 inh: inhibitors of MITF-driven TRPM1 promoter in melanoma cells. SK-MEL-5 TRPM1 promoter luciferase, 24 h. hit rate 0.83% among 330,000. inhibition, % at 12.5 µM. AID 488899;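 active means mean inhibition across replicates of 60% or more, whatever share of single replicates reaches that level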
LMP1 NFkB inh: reduces LMP1-driven NF-kappaB luciferase signal. LMP1-induced NF-kappaB luciferase reporter cells, luminescence. inhibition, % at 12.5 µM. hit rate 0.69% among 350,000. AID 504558; in the data active means inhibition above about 41%;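 further: 0% = neutral control wells and 100% = reference inhibitor control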
Peg3 prom inh-2: Peg3 promoter inhibition confirmation; AID 602417; hit rate 84% among 1,300; shares compounds with Peg3 prom inh-1; HeLa PEG-Prom luciferase reporter, luminescence, overnight; inhibition, % at 20 µM;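 active means at 20 µM dose, 40% or more inhibition averaged across four replicates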
* = called active by the depositor; / = no result shown.

SMILES	HIF-2a block	TROY signal inh	TWEAK Fn14 block	Peg3 prom inh-1	MITF TRPM1 inh	LMP1 NFkB inh	Peg3 prom inh-2
CCC1(OC(=O)CN)C(=O)OCc2c1cc1n(c2=O)Cc2cc3ccccc3nc2-1 (stereo not given)	33.9	68.9*	81.6*	83.5*	80.0*	80.6*	72.6*
CC(=O)OC1CC[C@]2(C#N)[C@H]3CC[C@]4(C)[C@H](C5C=CC(=O)O5)CCC4(O)C3CCC2(O)C1 (stereo not given in full)	4.3	14.9	19.7	75.6*	34.3	-26.2	86.6*
C[C@H](NC(=O)CCC(=O)N1C[C@H]2C[C@H](C1)c1cccc(=O)n1C2)c1ccccc1	2.3	-1.7	12.2	16.5	1.3	-6.8	/
Cc1cc(O)c2c(c1)C(=O)C13C(=C2O)C(=O)[C@H]2[C@@H](O)[C@@H]1[C@H]1[C@H](O)[C@@H]3C(=O)C3=C(O)c4c(O)cc(C)cc4C(=O)C312 (stereo not given in full)	-17.7	7.5	71.7*	19.4	35.2	12.0	/
FC(F)(F)c1ccccc1CNCCc1c[nH]c2ccccc12	-2.3	11.2	6.8	-8.0	1.8	1.1	/
Cc1cc(C)cc(N2C(=O)NC(=O)/C(=C\c3cccn3-c3ccc(Cl)cc3)C2=O)c1	15.0	52.9*	103.0*	104.2*	50.8	3.6	56.0*
CC[n+]1c(-c2ccccc2)c2cc(N)ccc2c2ccc(N)cc21	2.4	52.6*	95.1*	55.3*	/	5.7	87.3*
CC1CN=C(NCCc2ccccc2)S1 (stereo not given)	-2.7	3.7	-12.2	-3.9	1.1	-11.6	/
Cc1ccc(/C=C2\C(=O)NC(=S)N(c3ccccc3F)C2=O)s1	95.2*	-7.3	46.8	107.8*	/	3.1	/
O=C1NC(=S)NC(=O)C1=Cc1cccn1-c1ccc(O)cc1	55.7*	48.8	71.4*	70.8*	94.1*	15.6	49.1*
Cc1oc(-c2ccc(F)cc2F)nc1CN1C[C@@H]2C[C@@H](C1)c1cccc(=O)n1C2	20.9	5.8	-14.0	9.7	10.7	5.0	/
CCOC(=O)[C@]12Cc3cc(C)ccc3[C@H]1N(Cc1ccccc1)C(=O)c1ccccc12	17.3	-2.6	20.8	65.1*	-1.1	-16.1	33.7
CCOc1cc2c(cc1OCC)-n1cccc1C(c1cc(OC)ccc1F)NC2 (stereo not given)	20.4	8.5	-22.0	26.2	17.8	8.8	/
Cc1noc(C)c1COc1ccc(C(=O)NCC2(N(C)C)CCCCC2)cc1	6.3	-6.4	19.6	1.5	/	-3.8	/
Cc1nc(-c2cccc(CN(C)C(=O)Oc3ccc([N+](=O)[O-])cc3)c2)no1	-9.7	2.7	0.3	/	/	/	/
Cc1ccc(C)c(NP(=O)(Oc2ccccc2)Oc2ccccc2)c1	10.4	10.5	41.2	63.0*	-9.7	-3.1	66.8*
Cc1ccc(/C=C2\C(=O)NC(=S)N(c3ccc(F)cc3)C2=O)s1	-85.5	-25.9	-23.5	107.0*	58.6	-33.2	/
NC(Cc1ccccc1)c1csc(Nc2ccccn2)n1 (stereo not given)	-131.7	-37.9	-34.8	-168.9	/	/	/
O=c1[nH]c(=O)n(C2CCCCC2)c(O)c1/C=C/C=Nc1ccccc1	18.8	14.3	-12.5	18.5	-1.0	-2.0	/
CCOC(=O)c1cncn1[C@@H](C)c1ccccc1	9.5	-6.9	-7.8	1.5	-2.1	-2.5	/
O=[N+]([O-])c1c(Cl)c(Cl)c(Cl)c(Cl)c1Cl	7.3	-1.2	5.0	9.3	8.7	2.7	/
COc1cccc(C(c2nnnn2-c2c(C)cccc2C)N2CCC(n3c(=O)[nH]c4ccccc43)CC2)c1OC (stereo not given)	-4.2	16.9	-15.0	57.5*	/	/	41.9*
O=[N+]([O-])c1ccc(NC2CCN(Cc3ccccc3)CC2)c2ccncc12	28.7	2.0	34.9	67.3*	17.6	-6.6	77.7*
O=C1C=CC(=O)C2C1C1(Cl)C(Cl)=C(Cl)C2(Cl)C1(Cl)Cl (stereo not given)	22.9	46.0	56.7*	65.4*	-4.5	3.8	/
CC[C@@H](O)C[C@H]1CCC[C@@]2(C[C@@H]3OC(=O)/C=C/[C@@](C)(O)[C@@H](O)[C@H](C)[C@@H](O)[C@H](OC4CCC(N(C)C)C(C)O4)[C@@H](O)[C@](C)(O)CCCCC/C=C/[C@@H]4CC(C)(C)O[C@@]4(O)C[C@H](O2)[C@H]3C)O1 (stereo not given in full)	-15.2	48.1	60.5*	89.2*	75.8*	23.7	92.5*
SMILES	HIF-2a block	TROY signal inh	TWEAK Fn14 block	Peg3 prom inh-1	MITF TRPM1 inh	LMP1 NFkB inh	Peg3 prom inh-2
COc1cccc(NP(=O)(Oc2ccc(Cl)cc2)Oc2ccc(Cl)cc2)c1	12.6	17.7	10.1	-27.0	-10.9	0.7	/
Cc1c(C)c2ccc(OCC(=O)N3C[C@H]4C[C@@H](C3)c3cccc(=O)n3C4)cc2oc1=O	-9.4	-15.9	-15.9	1.2	-8.3	10.0	/
Cn1c(O)c(C=NCCN2CCOCC2)c(=O)n(C)c1=S	22.7	-0.6	13.9	10.0	4.9	-2.9	/
Cc1[nH]c2ccc(OC(F)(F)F)cc2c1CCNCc1cccc([N+](=O)[O-])c1	-26.3	-8.3	-0.1	81.5*	-12.7	1.2	58.0*
CCN1CCC2(CC1)NC(=O)c1ccccc1O2	14.5	7.2	7.6	5.2	9.7	2.7	/
COc1cc2nc(CN3CC=C(c4ccccc4)CC3)[nH]c(=O)c2cc1OC	-210.5	-0.7	-19.5	102.0*	0.8	-358.5	93.6*
CCOC(=O)c1c(-n2c(C)cc(C=C3C(=O)NC(=S)NC3=O)c2C)sc2c1CCCC2	77.2*	-3.2	2.9	108.8*	64.5*	1.0	62.2*
O=[N+]([O-])c1cc(F)c(N2CCCCCC2)cc1N1CCNCC1	-3.3	-2.8	3.4	98.8*	5.8	-11.0	97.3*
Cc1nn(C)cc1/C=C1/CC2C3CC=C4CC(O)CCC4(C)C3CCC2(C)C1=O (stereo not given)	32.5	9.3	-16.1	7.9	1.2	-1.5	/
CCCCn1nnnc1C(CCSC)N1CCC(n2c(=O)[nH]c3ccccc32)CC1 (stereo not given)	-8.3	-4.6	17.0	51.8*	/	/	67.8*
Oc1cc(Cl)ccc1Oc1ccc(Cl)cc1Cl	-1.5	51.1*	49.8	39.7	-5.4	-3.9	/
O=C(Nc1ccc(C(=O)O)cc1)Oc1ccc(N(CCCl)CCCl)cc1	-7.5	-31.4	7.5	4.5	/	/	/
O=c1c2ccccc2nc(CSc2ncnc3nc[nH]c23)n1-c1ccc(Cl)c(Cl)c1	27.1	-24.2	21.1	60.2*	2.5	12.7	45.1*
Cc1ccccc1NC(=O)N1Cc2ccccc2-n2nncc2C1	-12.0	0.3	-5.7	-5.9	/	4.7	/
COc1ccc(Cn2c(N)c(C(=O)NCc3ccco3)c3nc4ccccc4nc32)cc1	1.5	69.1*	43.1	9.8	-6.2	-16.1	/
